Structures are written as SMILES. Records with an inconclusive call do not appear. A number with no mark means an inactive call. Calls of active or inactive are those of the source. Calls come from the whole dose curve; as a rule, active = well fitted inhibition curve with a large enough effect; inconclusive = small, poorly fitted or top-dose-only effect; inactive = flat fitted curve, though single readings scatter.

One test deals with PC49. Nature of the test: qHTS profiling for inhibitors of Plasmodium falciparum proliferation (AID 504749). The conditions noted are these: P. falciparum in erythrocytes, SYBR Green DNA, 72 h; series mostly up to 28.7 µM. The gist of the method: (§1)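 Readout was DNA-dye fluorescence from lysed cultures, ex 485/em 535 nm. Parasitized red cells had grown 72 h with compound; data scaled between 0.29 uM artemisinin and DMSO wells and corrected using vehicle-only plates.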

A further test concerns SC27B. The description is as above. The settings on record: P. falciparum in erythrocytes, SYBR Green DNA, 72 h; series mostly up to 28.7 µM. The gist of the method:
as §1

Another test concerns TAB109. The test is described as above. The settings on record: P. falciparum in erythrocytes, SYBR Green DNA, 72 h; series mostly up to 28.7 µM. The gist of the method: as §1
The subject of another test is TAB113. The description is as above. The conditions noted are these: P. falciparum in erythrocytes, SYBR Green DNA, 72 h; series mostly up to 28.7 µM. The gist of the method:
as §1

The test system of another test is TAB165. The description is as above. The conditions noted are these: P. falciparum in erythrocytes, SYBR Green DNA, 72 h; series mostly up to 28.7 µM. The gist of the method: as §1
The next test has as its system W2. The description is as above. The settings on record: P. falciparum in erythrocytes, SYBR Green DNA, 72 h; series mostly up to 28.7 µM. The gist of the method:
as §1

In a further test the test system is PC26. The test is described as above. The conditions noted are these: P. falciparum in erythrocytes, SYBR Green DNA, 72 h; series mostly up to 28.7 µM. The gist of the method:
as §1

Another test relates to HEK293. Nature of the test: Cytotoxic Profiling of Annotated Libraries Using Quantitative High-Throughput Screening (AID 1296008). For max response: % is set by controls: 0 for no effect and ±100 for the full control effect. The conditions noted are these: Five cell lines viability, CellTiter-Glo ATP luminescence, 48-72 h; max response: stronger effect = lower value. The gist of the method: (§2)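 Cells exposed to compounds for 48 or 72 hr at 37 degrees Celsius. Viability read as ATP-coupled luminescence with CellTiter-Glo after 10 min at room temperature.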

For another test, the system named is HaCat. Described as above. The conditions noted are these: Five cell lines viability, CellTiter-Glo ATP luminescence, 48-72 h; max response: stronger effect = lower value. The gist of the method: as §2
Note: nearly all actives have a fitted effect of over 60% in size.
Potency is the fitted concentration of half-maximal effect.

With `CCCCC[C@H](O)/C=C/[C@@H]1[C@@H](C/C=C\CCCC(=O)O)[C@@H](O)C[C@H]1O`, the Potency result in the test with PC49, in the test with SC27B, with TAB109, in the test with TAB113, with TAB165 and with W2 was “inactive” throughout.

As for `C=CC(N)CCC(=O)O` (stereo unspecified), the Potency result with PC26, in the test on PC49, with SC27B, with TAB109, in the test on TAB113 and with TAB165 was “inactive” each time. For the same compound, the Potency result with W2 is “inactive”.

Take `CC(=O)[C@]1(O)Cc2c(O)c3c(c(O)c2[C@@H](O[C@H]2C[C@H](N)[C@H](O)[C@H](C)O2)C1)C(=O)c1c(O)cccc1C3=O`: the Potency is 8.91 µM (active) with PC49; 12.6 µM (active) in the test on SC27B; 7.08 µM (active) with TAB109; 7.08 µM (active) with TAB113; 5.01 µM (active) in the test with TAB165; 4.26 µM (active) in the test on W2.

Regarding `CC1(C)C[C@@H]1C(=O)N/C(=C\CCCCSC[C@H](N)C(=O)O)C(=O)O`, the Potency entry in the test with PC26, in the test with PC49, in the test with SC27B, in the test with TAB109, in the test on TAB113 and with TAB165 was “inactive” throughout. The Potency result in the test on W2 is “inactive”.

Turning to `C=C(Nc1ccc(OCC)cc1)Nc1ccc(OCC)cc1`, the Potency result in the test with PC26, with PC49, in the test with SC27B, in the test on TAB109, in the test with TAB113 and in the test with TAB165 was “inactive” throughout.

`Cc1ccccc1CNc1ncnc2c1ncn2C1OC(CO)C(O)C1O` (stereo unspecified): the Potency entry in the test on PC26, with PC49, in the test with SC27B, with TAB109, with TAB113 and with TAB165 was “inactive” each time. In the test on W2, the Potency entry is “inactive”.

Consider `O=C(OCc1ccccc1)c1ccccc1`, for which the Potency result in the test with PC26, in the test on PC49, in the test with SC27B, in the test on TAB109, with TAB113 and in the test with TAB165 was “inactive” throughout. In addition, the Potency result in the test with W2 is “inactive”. The max response is -2.07% with HEK293 and 4.92% in the test on HaCat.

As to `CN1[C@@H](CC(=O)c2ccccc2)CCC[C@H]1C[C@H](O)c1ccccc1`, the results for the Potency with PC49, in the test on TAB165 and with W2 were 7.08 µM (active), 14.1 µM (active) and 5.36 µM (active), respectively.

Take `COc1cc(/C=C/C(=O)CC(=O)/C=C/c2ccc(O)c(OC)c2)ccc1O`: the values for the Potency in the test on PC26 and in the test on W2 were 9.53 µM (active) and 6.75 µM (active), respectively. Besides, the Potency entry in the test with PC49 was “inactive”.

For the compound `CC1OC1P(=O)(O)O` (stereo unspecified), the Potency result with PC26, with PC49, in the test with SC27B, in the test on TAB113, in the test with TAB165 and in the test with W2 was “inactive” each time.

`CN(C)[C@@H]1C(=O)C(C(=O)NCN2CCCC2)=C(O)[C@@]2(O)C(=O)C3=C(O)c4c(O)cccc4[C@@](C)(O)C3C[C@@H]12` (stereo partly specified): the max response in the test on HaCat is -12.7%.

As for `C[S+](CC[C@H](N)C(=O)O)C[C@H]1O[C@@H](n2cnc3c(N)ncnc32)[C@H](O)[C@@H]1O` (stereo partly specified), the Potency result with PC26, in the test on PC49, in the test with SC27B and in the test on W2 was “inactive” throughout.

Regarding `COC(=O)C1=C(C)NC(C)=C(C(=O)OCC(C)C)C1c1ccccc1[N+](=O)[O-]` (stereo unspecified), the figures for the Potency in the test with TAB109, with TAB165 and in the test with W2 were 8.91 µM (active), 10 µM (active) and 6.01 µM (active), respectively. Further, in the test on HaCat, the max response is 0.281%.

On to `O=C(O)COc1ccc(C(=O)c2cccs2)c(Cl)c1Cl`, for which the Potency entry in the test with PC26, with PC49, in the test on SC27B, with TAB109, in the test with TAB113 and in the test with TAB165 was “inactive” throughout. Moreover, the Potency entry with W2 was “inactive”.

For `NC(=O)C(c1ccccc1)(c1ccccc1)[C@@H]1CCN(CCc2ccc3c(c2)CCO3)C1`, in the test on W2, the Potency was 1.69 µM (active).

Take `O=C(O)[C@H](O)[C@@H](O)[C@H](O)[C@H](O)CO`: the Potency entry in the test with PC26, with PC49, with SC27B, in the test on TAB109, in the test with TAB113 and in the test on TAB165 was “inactive” in each case. Further, the Potency entry with W2 is “inactive”.

As for `CCCCCCOc1ccccc1C(N)=O`, the Potency result in the test on PC26, in the test with PC49, in the test on SC27B, with TAB109, with TAB113 and in the test on TAB165 was “inactive” each time. Besides, the Potency result in the test on W2 was “inactive”. Moreover, the max response in the test on HaCat is -20.5%.

With `CCCCCC[C@@H](O)C/C=C\CCCCCCCC(=O)O`, the Potency result with PC26, in the test on PC49, in the test on SC27B, in the test on TAB109, with TAB113 and in the test on TAB165 was “inactive” in each case. Besides, the Potency result in the test with W2 is “inactive”.

As to `CCCCCCCCCCCCCCCCCC(=O)O`, the Potency result with PC26, in the test with PC49, in the test with SC27B, with TAB113, with TAB165 and with W2 was “inactive” in each case. Further, the call in the test with HEK293 and in the test with HaCat was inactive.

Regarding `CN(C)c1ccc(N=NS(=O)(=O)O)cc1`, the max response in the test with HaCat is -1.75%.

As for `O=C1CN(/N=C/c2ccc(-c3ccc([N+](=O)[O-])cc3)o2)C(=O)N1`, the Potency entry in the test with SC27B, in the test with TAB109, with TAB113, with TAB165 and with W2 was “inactive” in each case.

For the compound `C#C[C@]1(O)CC[C@H]2[C@@H]3CCc4cc(O)ccc4[C@H]3CC[C@@]21C`, the Potency result with PC26, in the test on PC49, with SC27B, with TAB109, in the test with TAB113 and in the test on TAB165 was “inactive” in each case. The Potency entry in the test with W2 is “inactive”. Further, the Potency with HaCat is 4.73 µM (active).

As to `Cc1[nH]cnc1CN1CCc2c(c3ccccc3n2C)C1=O`, the Potency entry with PC26, with PC49, with SC27B, with TAB109, in the test on TAB113 and with TAB165 was “inactive” throughout. Besides, the Potency result in the test with W2 was “inactive”.

Turning to `Oc1c(Br)cc(Br)c2cccnc12`, the Potency entry with PC26, in the test with PC49, in the test with SC27B, in the test on TAB109 and with W2 was “inactive” in each case.

For `Nc1nc2ccc([N+](=O)[O-])cc2s1`, the Potency in the test with HaCat is 27.3 µM (active).

With `N=c1ccn2c(n1)O[C@H]1[C@H](O)[C@@H](CO)O[C@H]12`, the Potency result in the test with PC26, in the test on PC49, with SC27B, with TAB109, in the test on TAB113 and in the test on TAB165 was “inactive” in each case. In the test on W2, the Potency entry is “inactive”.

Take `O=c1cc(-c2ccccc2)oc2ccccc12`: the Potency in the test with HaCat was 34 µM (active).

On to `C=CCN1C(=O)C(CC(C)C)NC1=S` (stereo unspecified), for which the Potency result with PC26, in the test with PC49, in the test on SC27B, in the test with TAB109, in the test on TAB113 and in the test with TAB165 was “inactive” throughout. In addition, the Potency entry in the test on W2 is “inactive”.

Consider `NS(=O)(=O)c1ccc(-n2nc(C(F)(F)F)cc2-c2ccc(Cl)cc2)cc1`, for which, in the test with HaCat, the compound was called inactive.

Consider `CCN(CC)CCCCNc1ncc2cc(-c3c(Cl)cccc3Cl)c(NC(=O)NC(C)(C)C)nc2n1`, for which the Potency in the test with HaCat is 20.6 µM (active).
